# The full data set covers some 8,800 targets. This sample favours those with a hit. About 0.5% of all pairs of compound and target were hits. A number with no mark means an inactive call.
# Key:
# Assay in all cases: log2 fold change, soluble protein after heating vs DMSO (PISA); higher = thermal stabilisation; K562 lysate, 10 uM; active = over 0.2 and 3.5 SD of the protein, either way, in both replicates (recomputed)
# [1] = compound: C#Cc1cccc(Nc2ncnc3cc(OCCOC)c(OCCOC)cc23)c1 [erlotinib]
# Summary of the method: (§1)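 Quantification was by TMTpro 16plex LC-MS/MS with equalised channel sums, applied to the supernatant after 21,000xg for 90 min. Samples were crude K562 extract at 1 mg/mL protein in PBS pH 7.4 with 1 mM MgCl2, treated with 10 μM compound for 30 min, heated for 3 min across 48°C-58°C, pooled and brought to 0.5% NP-40 at 4°C. Values are log-two fold changes in thermal stability relative to solvent controls, from duplicates.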
# [2] = compound: C/C(=N\NC(=O)C1=CC(=CC=C1)S(=O)(=O)N2CCOCC2)/C3=C(C=CC(=C3)Cl)O
# Summary of the method: as §1
# [3] = compound: C1=CC(=CC=C1C2=NC3=C(N2)C=C(C=C3)C(=O)N)OC4=CC=C(C=C4)Cl
# Summary of the method: as §1
# [4] = compound: C1=CC2=C(C=CC(=C2)/C=C\3/C(=O)NC(=NCC4=CC=CS4)S3)N=C1
# Summary of the method: as §1
# [5] = compound: C1=CC2=NC=CN=C2C=C1/C=C/3\C(=O)NC(=O)S3
# Summary of the method: as §1
# [6] = compound: C1=CC=C(C=C1)C2=NC(=C(N2)C3=CC=NC=C3)C4=CC(=C(C=C4)Cl)O
# Summary of the method: as §1
# [7] = compound: C1=CC=C2C(=C1)C3=NNC4=CC=CC(=C43)C2=O
# Summary of the method: as §1
# [8] = compound: C1CCN(C1)C(=O)NC2=CC=CC(=C2)NC3=NC=C(C(=N3)NCCC4=CN=CN4)Br
# Summary of the method: as §1
# [9] = compound: C1CN(CCC1(CC2=CC=C(C=C2)Cl)N)C3=NC=NC4=C3C=CN4
# Summary of the method: as §1
# [10] = compound: C1COCCN1CCN2C3=CC=CC=C3N=C2NC(=O)C4=CC(=CC=C4)[N+](=O)[O-] [IRAK-1-4 Inhibitor I]
# Summary of the method: as §1
# Chain of UniProt Q9BV86 (Q9BV86 whole entry, looked up): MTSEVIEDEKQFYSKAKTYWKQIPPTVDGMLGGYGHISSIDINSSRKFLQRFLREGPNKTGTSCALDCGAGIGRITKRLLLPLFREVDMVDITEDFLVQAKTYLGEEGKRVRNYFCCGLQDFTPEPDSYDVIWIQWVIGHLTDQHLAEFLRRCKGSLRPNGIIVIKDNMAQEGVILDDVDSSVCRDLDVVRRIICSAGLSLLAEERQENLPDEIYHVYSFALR
# Chain of UniProt Q9NZJ9 (Q9NZJ9 whole entry, looked up): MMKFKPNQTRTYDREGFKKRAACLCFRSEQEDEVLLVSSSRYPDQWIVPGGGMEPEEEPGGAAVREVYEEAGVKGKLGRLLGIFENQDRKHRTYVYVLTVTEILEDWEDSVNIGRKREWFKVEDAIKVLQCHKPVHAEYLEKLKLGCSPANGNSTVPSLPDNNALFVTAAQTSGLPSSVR
# Chain of UniProt Q13423 (Q13423 whole entry, looked up): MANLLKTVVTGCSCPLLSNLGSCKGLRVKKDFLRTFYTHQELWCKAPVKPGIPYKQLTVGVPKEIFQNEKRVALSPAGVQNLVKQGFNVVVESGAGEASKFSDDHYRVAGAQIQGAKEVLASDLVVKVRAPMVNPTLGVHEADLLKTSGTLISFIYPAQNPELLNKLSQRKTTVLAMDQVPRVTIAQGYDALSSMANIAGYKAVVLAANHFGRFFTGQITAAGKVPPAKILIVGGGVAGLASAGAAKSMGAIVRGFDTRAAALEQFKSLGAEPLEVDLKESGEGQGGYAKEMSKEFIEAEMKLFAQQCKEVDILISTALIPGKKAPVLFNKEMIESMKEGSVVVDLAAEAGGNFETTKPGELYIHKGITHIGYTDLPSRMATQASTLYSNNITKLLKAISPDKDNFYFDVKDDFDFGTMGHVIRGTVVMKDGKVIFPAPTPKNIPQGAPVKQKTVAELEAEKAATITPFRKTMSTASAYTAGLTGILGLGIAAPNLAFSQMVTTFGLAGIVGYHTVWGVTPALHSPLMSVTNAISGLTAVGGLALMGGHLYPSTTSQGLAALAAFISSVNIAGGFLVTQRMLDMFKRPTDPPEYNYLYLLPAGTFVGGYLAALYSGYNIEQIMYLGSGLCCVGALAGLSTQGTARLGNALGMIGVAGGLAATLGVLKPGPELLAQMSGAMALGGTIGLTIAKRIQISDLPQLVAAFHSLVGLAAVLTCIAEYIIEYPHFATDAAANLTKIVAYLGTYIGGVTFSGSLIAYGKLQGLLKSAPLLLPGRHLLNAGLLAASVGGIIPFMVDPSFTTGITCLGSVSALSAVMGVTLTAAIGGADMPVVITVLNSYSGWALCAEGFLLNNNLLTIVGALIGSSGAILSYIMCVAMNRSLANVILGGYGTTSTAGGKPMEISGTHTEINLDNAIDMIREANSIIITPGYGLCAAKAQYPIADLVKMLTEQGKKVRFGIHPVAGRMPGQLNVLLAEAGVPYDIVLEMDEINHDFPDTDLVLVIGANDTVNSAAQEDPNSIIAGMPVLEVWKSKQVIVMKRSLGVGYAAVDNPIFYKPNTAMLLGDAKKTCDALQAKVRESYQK
# Chain of UniProt Q9HD67 (Q9HD67 whole entry, looked up): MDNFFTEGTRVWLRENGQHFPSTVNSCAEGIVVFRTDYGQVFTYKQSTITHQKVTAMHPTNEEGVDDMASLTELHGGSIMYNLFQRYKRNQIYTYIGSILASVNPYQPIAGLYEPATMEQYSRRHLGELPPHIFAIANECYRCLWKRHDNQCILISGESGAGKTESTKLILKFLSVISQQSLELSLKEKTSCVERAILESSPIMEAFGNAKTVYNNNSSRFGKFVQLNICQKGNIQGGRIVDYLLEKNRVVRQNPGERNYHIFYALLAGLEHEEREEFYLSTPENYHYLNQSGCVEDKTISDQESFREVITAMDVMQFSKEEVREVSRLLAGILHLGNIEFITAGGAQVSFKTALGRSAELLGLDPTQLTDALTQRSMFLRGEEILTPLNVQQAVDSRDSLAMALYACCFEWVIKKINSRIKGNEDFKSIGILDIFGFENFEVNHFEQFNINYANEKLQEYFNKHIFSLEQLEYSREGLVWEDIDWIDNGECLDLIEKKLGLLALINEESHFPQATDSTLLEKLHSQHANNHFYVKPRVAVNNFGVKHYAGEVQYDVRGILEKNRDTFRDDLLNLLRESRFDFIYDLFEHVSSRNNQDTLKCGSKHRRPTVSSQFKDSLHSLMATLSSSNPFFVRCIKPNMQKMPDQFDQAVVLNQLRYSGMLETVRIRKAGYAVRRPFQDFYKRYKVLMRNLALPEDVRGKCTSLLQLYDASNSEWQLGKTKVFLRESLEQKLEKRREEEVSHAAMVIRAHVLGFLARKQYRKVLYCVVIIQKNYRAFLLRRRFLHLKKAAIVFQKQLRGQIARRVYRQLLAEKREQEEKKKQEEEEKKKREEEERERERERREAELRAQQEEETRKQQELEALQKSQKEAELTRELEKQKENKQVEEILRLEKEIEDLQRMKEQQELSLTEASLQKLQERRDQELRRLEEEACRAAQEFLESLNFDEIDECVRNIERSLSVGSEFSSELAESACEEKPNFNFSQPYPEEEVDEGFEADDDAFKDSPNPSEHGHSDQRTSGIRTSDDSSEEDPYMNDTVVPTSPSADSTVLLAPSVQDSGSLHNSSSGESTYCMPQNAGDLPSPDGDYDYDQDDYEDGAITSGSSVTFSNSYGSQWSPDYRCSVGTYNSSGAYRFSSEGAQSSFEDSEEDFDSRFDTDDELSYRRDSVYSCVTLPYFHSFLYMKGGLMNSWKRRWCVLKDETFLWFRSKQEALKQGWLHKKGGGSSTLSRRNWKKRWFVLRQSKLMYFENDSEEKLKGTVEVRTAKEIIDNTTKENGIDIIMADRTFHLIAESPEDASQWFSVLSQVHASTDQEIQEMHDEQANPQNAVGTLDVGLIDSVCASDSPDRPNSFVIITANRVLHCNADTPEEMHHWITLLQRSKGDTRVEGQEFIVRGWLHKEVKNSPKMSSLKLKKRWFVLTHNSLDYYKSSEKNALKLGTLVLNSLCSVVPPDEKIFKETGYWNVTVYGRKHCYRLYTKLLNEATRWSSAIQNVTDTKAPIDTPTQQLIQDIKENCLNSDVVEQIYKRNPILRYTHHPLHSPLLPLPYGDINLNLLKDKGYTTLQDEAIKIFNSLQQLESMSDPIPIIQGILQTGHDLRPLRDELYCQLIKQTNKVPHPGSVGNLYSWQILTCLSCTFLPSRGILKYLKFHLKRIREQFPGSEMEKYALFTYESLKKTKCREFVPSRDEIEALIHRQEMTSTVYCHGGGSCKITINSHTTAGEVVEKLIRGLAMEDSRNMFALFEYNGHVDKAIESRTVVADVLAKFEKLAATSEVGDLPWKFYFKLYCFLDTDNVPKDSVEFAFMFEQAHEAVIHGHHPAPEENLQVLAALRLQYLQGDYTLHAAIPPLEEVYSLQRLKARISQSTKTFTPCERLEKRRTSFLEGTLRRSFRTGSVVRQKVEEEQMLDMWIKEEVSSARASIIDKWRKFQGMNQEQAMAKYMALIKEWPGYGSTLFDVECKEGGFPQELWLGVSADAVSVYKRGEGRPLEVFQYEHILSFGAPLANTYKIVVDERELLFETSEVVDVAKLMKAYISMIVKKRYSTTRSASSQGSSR
# Chain of UniProt Q15021 (Q15021 whole entry, looked up): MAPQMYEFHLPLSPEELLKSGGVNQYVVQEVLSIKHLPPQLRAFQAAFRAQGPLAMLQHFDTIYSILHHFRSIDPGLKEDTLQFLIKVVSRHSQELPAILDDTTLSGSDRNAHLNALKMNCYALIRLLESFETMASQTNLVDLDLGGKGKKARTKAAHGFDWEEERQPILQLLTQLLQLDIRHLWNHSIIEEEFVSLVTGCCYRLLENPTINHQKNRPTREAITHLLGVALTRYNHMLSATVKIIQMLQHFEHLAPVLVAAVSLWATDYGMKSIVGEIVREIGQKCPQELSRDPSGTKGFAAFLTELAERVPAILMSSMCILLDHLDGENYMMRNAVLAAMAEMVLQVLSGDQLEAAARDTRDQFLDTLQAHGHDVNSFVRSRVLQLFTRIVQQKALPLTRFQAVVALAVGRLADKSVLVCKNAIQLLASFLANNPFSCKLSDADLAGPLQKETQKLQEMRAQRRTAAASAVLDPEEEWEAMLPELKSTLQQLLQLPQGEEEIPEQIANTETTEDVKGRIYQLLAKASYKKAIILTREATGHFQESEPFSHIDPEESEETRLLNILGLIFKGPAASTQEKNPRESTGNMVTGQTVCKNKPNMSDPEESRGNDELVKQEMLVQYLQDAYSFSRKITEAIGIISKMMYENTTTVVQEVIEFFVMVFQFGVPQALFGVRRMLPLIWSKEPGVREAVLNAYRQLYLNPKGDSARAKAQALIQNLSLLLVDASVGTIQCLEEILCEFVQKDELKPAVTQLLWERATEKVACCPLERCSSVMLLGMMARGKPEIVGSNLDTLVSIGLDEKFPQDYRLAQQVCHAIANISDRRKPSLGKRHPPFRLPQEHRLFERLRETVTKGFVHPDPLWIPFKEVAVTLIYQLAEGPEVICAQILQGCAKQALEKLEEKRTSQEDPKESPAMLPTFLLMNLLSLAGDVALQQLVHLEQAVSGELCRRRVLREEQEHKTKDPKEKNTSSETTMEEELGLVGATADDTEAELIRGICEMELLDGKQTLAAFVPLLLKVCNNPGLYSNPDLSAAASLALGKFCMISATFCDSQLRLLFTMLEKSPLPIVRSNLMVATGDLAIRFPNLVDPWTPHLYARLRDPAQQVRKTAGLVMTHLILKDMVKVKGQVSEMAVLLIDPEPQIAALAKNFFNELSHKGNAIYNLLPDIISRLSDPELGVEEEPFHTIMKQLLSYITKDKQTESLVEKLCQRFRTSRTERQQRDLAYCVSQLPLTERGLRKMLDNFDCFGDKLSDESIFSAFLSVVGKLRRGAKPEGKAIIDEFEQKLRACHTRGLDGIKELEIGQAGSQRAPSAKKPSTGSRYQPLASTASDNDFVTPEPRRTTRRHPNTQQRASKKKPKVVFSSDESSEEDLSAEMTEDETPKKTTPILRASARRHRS
# Chain of UniProt P03928 (P03928 whole entry, looked up): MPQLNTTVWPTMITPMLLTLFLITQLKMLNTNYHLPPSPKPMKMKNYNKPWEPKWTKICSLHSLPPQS
Target,log2 fold change [1],log2 fold change [2],log2 fold change [3],log2 fold change [4],log2 fold change [5],log2 fold change [6],log2 fold change [7],log2 fold change [8],log2 fold change [9],log2 fold change [10]
MRPS12 (UniProt O15235),-0.015,-0.058,0,-0.044,-0.016,0.019,-0.251,-0.004,-0.127,0.043
MT-ATP8 (UniProt P03928),0.069,0.006,-0.006,-0.041,0.103,-0.103,-0.062,0.116,0.068,0.033
OTC (UniProt P00480),0.09,0.138,-0.096,-0.121,-0.049,-0.074,-0.069,-0.074,-0.095,0.125
NSL1 (UniProt Q96IY1),0.01,-0.004,0.015,-0.001,-0.002,0.01,0.077,0.001,-0.015,0.026
PAK4 (UniProt O96013),0,-0.076,0.072,0.052,-0.006,-0.005,0.335,0.469,0.124,-0.044
NFKBIB (UniProt Q15653),0.113,-0.135,0,0.03,0.025,-0.026,0.06,0.016,-0.008,0.052
NOSTRIN (UniProt Q8IVI9),-0.031,0.032,0.132,0.072,-0.008,-0.013,0.07,-0.055,-0.065,0.001
NCAPD2 (UniProt Q15021),0.011,0.011,-0.005,0.032,-0.009,-0.016,-0.025,-0.007,-0.005,-0.001
PANK4 (UniProt Q9NVE7),0.013,-0.012,0.003,0.051,0.033,0.003,-0.052,-0.002,0.018,0.018
NARS2 (UniProt Q96I59),-0.027,-0.034,-0.045,0.031,0.022,-0.021,-0.04,0.027,-0.027,-0.088
NMRAL1 (UniProt Q9HBL8),0.008,0.012,-0.111,-0.011,-0.037,-0.054,0.141,0.024,0.001,-0.02
NNT (UniProt Q13423),-0.027,0.013,-0.014,-0.012,-0.006,-0.008,-0.033,0,0.031,-0.026
OSBPL6 isoform 5 (UniProt Q9BZF3),0.182,0.398 (active),0.09,-0.006,-0.012,0.257,0.107,-0.029,-0.015,-0.08
NTMT1 (UniProt Q9BV86),0.002,0.031,0.02,0.055,-0.001,-0.002,0.014,0.021,0.042,-0.033
NPM3 (UniProt O75607),0.023,-0.047,0.034,0.019,-0.059,-0.013,0.025,-0.004,0.053,-0.028
NCAPD3 (UniProt P42695),0.023,0.021,-0.012,0.006,-0.003,0.012,-0.043,-0.004,0.042,0.03
NCAPG2 (UniProt Q86XI2),0.023,-0.026,-0.019,0.001,0.006,-0.004,-0.026,0.023,-0.016,0.004
MTA3 (UniProt Q9BTC8),0.025,-0.051,0.02,-0.022,-0.078,-0.046,0,0.004,0.025,0.012
NUDT4 isoform 2 (UniProt Q9NZJ9),0.023,0.015,0.05,-0.048,0.015,-0.007,-0.005,-0.069,0.032,-0.006
PARG (UniProt Q86W56),0.009,-0.013,-0.062,0.008,-0.011,0.004,-0.013,0.003,-0.011,0.048
MYO10 (UniProt Q9HD67),-0.044,-0.13,0.19,0.017,-0.062,0.014,-0.16,,,0.102
NOCT (UniProt Q9UK39),-0.129,,0.061,,,0.1,,-0.134,0.06,0.007
